Reference: the supplement of paper PMC6279402
Structures can show the parent of a compound that is named as a salt. ± gives the standard deviation of the averaged measurements.

Each compound was assayed on A549 (assay: relative viability (normalised to negative control = 1, bortezomib = 0) (fraction); higher = less cytotoxic). Conditions: inflammatory serum-free RHB-A with cytokines + LPS; 5 d + 24 h CellTiter-Blue; compound 30 nM; GSK126 pretreatment: 5 uM GSK126.

| SMILES | relative viability |
| --- | --- |
| O=C(c1ccc(/C=C/c2n[nH]c3ccccc23)cc1)N1CCNCC1 | 0.843 ± 0.022 |
| Cc1cn(-c2cc(NC(=O)c3ccc(C)c(Nc4nccc(-c5cccnc5)n4)c3)cc(C(F)(F)F)c2)cn1 [Nilotinib] | 1.02 ± 0.13 |
| CC1(COc2ccc3c(c2)ncn3-c2ccc3cccc(N4CCC(N)CC4)c3n2)COC1 | 0.986 ± 0.081 |
| Cc1[nH]c(/C=C2\C(=O)Nc3ccccc32)c(C)c1CCC(=O)O | 0.78 ± 0.0017 |
| COc1cc2nccc(Oc3ccc(NC(=O)Nc4ccc(F)cc4F)c(F)c3)c2cc1OC | 0.86 ± 0.097 |

Same assay, conditions: inflammatory serum-free RHB-A with cytokines + LPS; 5 d + 24 h CellTiter-Blue; compound 30 nM; GSK126 pretreatment: none (vehicle)

| SMILES | relative viability |
| --- | --- |
| CC[C@]1(O)C[C@@H]2CN(CCc3c([nH]c4ccccc34)[C@@](C(=O)OC)(c3cc4c(cc3OC)N(C)[C@H]3[C@@](O)(C(=O)OC)[C@H](OC(C)=O)[C@]5(CC)C=CCN6CC[C@]43[C@@H]65)C2)C1 [Vinblastine sulfate salt; Vinblastine sulfate] | 0.286 ± 0.039 |
| NCC(=O)CCC(=O)O [Aminolevulinic acid hydrochloride; Aminolevulinic acid] | 0.985 ± 0.1 |
| CCN(CCO)CCCOc1ccc2c(Nc3cc(CC(=O)Nc4cccc(F)c4)[nH]n3)ncnc2c1 [AZD1152-HQPA(Barasertib)] | 0.714 ± 0.031 |
| COc1ccc(S(=O)(=O)N(C(C)=O)c2ccccc2/C=C/c2cc[n+]([O-])cc2)cc1 | 0.914 ± 0.033 |
| CC[C@@]1(O)C(=O)OCc2c1cc1n(c2=O)Cc2cc3c(CN(C)C)c(O)ccc3nc2-1 [Topotecan HCl; Topotecan hydrochloride] | 0.383 ± 0.021 |
| CC[C@@H]1C(=O)N(C)c2cnc(Nc3ccc(C(=O)NC4CCN(C)CC4)cc3OC)nc2N1C1CCCC1 | 0.362 ± 0.021 |
